According to PubChem BioAssay AID1159580 (chemical genetic matrix, 2015):
Where “and” joins values, the source holds several entries; their conditions need not be identical. Equal values may be shown once. About 2,000 (36%) of roughly 5,500 compounds were called active. Roughly 18% stayed inconclusive and do not appear here. Cut-off read from the data, not from the text of the source: active = normalized growth mostly below about 0.91 (no sharp cut-off); inconclusive = no clear call, values can overlap the other calls; inactive = mostly above about 0.92. The list shows a part of the results.

Test: chemical genetic growth profiling, strain panel (AID 1159580);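 note: tested at 20 µM; growth read once vehicle control cultures reached saturation at 30 °C; 1 = growth at the plate median or of vehicle wells; lower values mean less growth of the strain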
Conditions: S. cerevisiae deletion strains, growth OD

Measured: normalized growth

NC(=O)c1cnccn1
inactive: locus YAL013W, strain DEP1, stronger effect = lower value 1.01 and 1.02 | locus YAL021C, strain ccr4, stronger effect = lower value 0.992 | locus YAL026C, strain drs2, stronger effect = lower value 1.01 | locus YAL030W, strain snc1, stronger effect = lower value 0.996 | locus YAL040C, strain CLN3, stronger effect = lower value 1 | locus YBL061C, strain skt5, stronger effect = lower value 0.988 | locus YBR009C, strain hhf1, stronger effect = lower value 1.01 | locus YBR021W, strain FUR4, stronger effect = lower value 1.02 | locus YBR023C, strain chs3, stronger effect = lower value 1.01 | locus YBR171W, strain sec66, stronger effect = lower value 0.968 | locus YBR229C, strain ROT2, stronger effect = lower value 1 | locus YBR231C, strain swc5, stronger effect = lower value 0.984 | locus YBR279W, strain paf1, stronger effect = lower value 1 | locus YCL011C, strain gbp2, stronger effect = lower value 1 | locus YCL016C, strain dcc1, stronger effect = lower value 1.01 | locus YCL029C, strain bik1, stronger effect = lower value 1 | locus YCL061C, strain MRC1 (second series), stronger effect = lower value 1.01 | locus YCL069W, strain vba3, stronger effect = lower value 1 | locus YCR088W, strain abp1, stronger effect = lower value 0.981 | locus YDL005C, strain med2, stronger effect = lower value 0.974 | locus YDL035C, strain GPR1, stronger effect = lower value 1.01 | locus YDL040C, strain nat1, stronger effect = lower value 0.984 | locus YDL074C, strain BRE1, stronger effect = lower value 1 | locus YDL101C, strain DUN1, stronger effect = lower value 1.01 | locus YDL134C, strain PPH21, stronger effect = lower value 1.01 | locus YDL185W, strain tfp1, stronger effect = lower value 1.02 | locus YDL192W, strain arf1, stronger effect = lower value 1.01 | locus YDR001C, strain nth1, stronger effect = lower value 0.996 | locus YDR069C, strain doa4, stronger effect = lower value 0.982 | locus YDR101C, strain arx1, stronger effect = lower value 1 | locus YDR137W, strain rgp1, stronger effect = lower value 0.98 | locus YDR150W, strain NUM1, stronger effect = lower value 0.993 and 1 | locus YDR159W, strain sac3, stronger effect = lower value 1 | locus YDR162C, strain NBP2, stronger effect = lower value 1.01 | locus YDR195W, strain ref2 0.905 | locus YDR297W, strain sur2, stronger effect = lower value 0.994 | locus YDR318W, strain mcm21, stronger effect = lower value 1.02 | locus YDR334W, strain swr1, stronger effect = lower value 0.98 | locus YDR335W, strain msn5, stronger effect = lower value 0.99 | locus YDR363W, strain ESC2, stronger effect = lower value 0.964 | locus YDR388W, stronger effect = lower value 1.01 | locus YDR392W, strain spt3, stronger effect = lower value 1.05 | locus YDR502C, strain sam2, stronger effect = lower value 1.01 | locus YEL003W, strain gim4, stronger effect = lower value 0.992 | locus YEL037C, strain rad23, stronger effect = lower value 0.995 | locus YEL061C, strain CIN8 (second series), stronger effect = lower value 0.994 | locus YEL061C, strain CIN8, stronger effect = lower value 1 | locus YER002W, strain NOP16, stronger effect = lower value 1.01 | locus YER015W, strain faa2, stronger effect = lower value 0.995 | locus YER016W, strain bim1, stronger effect = lower value 1 | locus YER110C, stronger effect = lower value 0.995 | locus YER111C, strain swi4, stronger effect = lower value 0.993 | locus YER155C, strain BEM2 (second series), stronger effect = lower value 0.955 | locus YER155C, strain BEM2, stronger effect = lower value 1.01 | locus YER167W, strain BCK2, stronger effect = lower value 1.01 | locus YFR010W, strain ubp6, stronger effect = lower value 0.979 | locus YGL078C, strain dbp3, stronger effect = lower value 0.993 | locus YGL086W, strain mad1, stronger effect = lower value 1.02 | locus YGL167C, strain pmr1, stronger effect = lower value 0.987 | locus YGL173C, strain kem1, stronger effect = lower value 0.983 | locus YGL227W, strain vid30, stronger effect = lower value 0.991 | locus YGL240W, strain doc1, stronger effect = lower value 0.959 | locus YGL248W, strain PDE1, stronger effect = lower value 1 | locus YGL253W, strain hxk2, stronger effect = lower value 1.02 | locus YGR135W, strain pre9, stronger effect = lower value 0.996 | locus YGR229C, strain SMI1, stronger effect = lower value 1.03 and 1.02 | locus YGR252W, strain gcn5, stronger effect = lower value 0.988 | locus YHR013C, strain ard1, stronger effect = lower value 0.966 | locus YHR027C, strain rpn1, stronger effect = lower value 0.995 | locus YHR030C, strain SLT2, stronger effect = lower value 1 and 1.07 | locus YHR079C, strain IRE1 (second series), stronger effect = lower value 1.01 | locus YHR079C, strain IRE1, stronger effect = lower value 1.03 | locus YHR094C, strain hxt1, stronger effect = lower value 0.999 | locus YHR129C, strain ARP1, stronger effect = lower value 0.996 | locus YHR142W, strain chs7, stronger effect = lower value 0.992 | locus YHR200W, strain rpn10, stronger effect = lower value 1 | locus YIL066C, strain RNR3, stronger effect = lower value 1.01 | locus YIL073C, strain SPO22, stronger effect = lower value 1.06 | locus YIL125W, strain kgd1, stronger effect = lower value 0.999 | locus YIR030C, strain dcg1, stronger effect = lower value 1 | locus YJL092W, strain hpr5, stronger effect = lower value 0.974 | locus YJL095W, strain BCK1 (second series), stronger effect = lower value 0.995 | locus YJL095W, strain BCK1, stronger effect = lower value 0.997 and 1.06 | locus YJL115W, strain asf1, stronger effect = lower value 0.995 | locus YJL129C, strain trk1, stronger effect = lower value 0.981 | locus YJL134W, strain LCB3, stronger effect = lower value 1.01 | locus YJL154C, strain vps35, stronger effect = lower value 0.991 | locus YJL164C, strain tpk1, stronger effect = lower value 1.01 | locus YJL166W, strain qcr8, stronger effect = lower value 0.969 | locus YJL168C, strain set2, stronger effect = lower value 1.01 | locus YJL187C, strain SWE1 (second series), stronger effect = lower value 1.01 | locus YJR043C, strain POL32, stronger effect = lower value 1 | locus YJR066W, strain TOR1, stronger effect = lower value 1
